SMILES strings stand for the structures. The source made the active and inactive calls.

Assay [1] is described as follows: binders of probe aFSTL3 on microarray, primary screen, stem cell growth factor project, biochemical, small-molecule microarray, fluorescence 635/667 (AID 1064).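 Further: measures binding of the biotinylated anti-FSTL3 antibody to printed compounds.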 The settings on record: higher = more signal.
Assay [2] is described as follows: binders from COS7 lysate, DM2A8 probe, primary screen, torsin A project, cell lysate, small-molecule microarray, fluorescence 635/667 (AID 1065). The settings on record: higher = more signal, COS7 lysate expressing mutant human TOR1A.
A short description of assay [3]: binders of probe aFGF2 on microarray, primary screen, stem cell growth factor project, biochemical, small-molecule microarray, fluorescence 635/667 (AID 1067).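 Further: measures binding of biotinylated aFGF2 protein to printed compounds on slides; z-score merges feature fluorescence and signal-to-noise across triplicate slides.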 Conditions: higher = more signal.
Assay [4] in a line: binders of probe aFGF10 on microarray, primary screen, stem cell growth factor project, biochemical, small-molecule microarray, fluorescence 635/667 (AID 1071).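 Further: score merges 667 nm spot intensity and signal to noise from triplicate slides.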 Conditions: higher = more signal.
Assay [5] addresses Neurogenic locus notch homolog protein 2 (Homo sapiens) (UniProt Q04721). In words: Notch2 binders on small-molecule microarrays, primary screen, biochemical, small-molecule microarray, 635 nm fluorescence, stem cell growth factors (AID 1073). Conditions: Notch2 binding, higher = more signal.
For assay [6], the target named is Pro-neuregulin-1, membrane-bound isoform (Homo sapiens) (UniProt Q02297). In words: NRG1 binders on small-molecule microarrays, primary screen, psychiatric disease protein project, biochemical, small-molecule microarray, fluorescence 635/667 (AID 1075).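 Further: score combines 667 nm spot fluorescence with signal to noise.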 The settings on record: NRG1 binding, 635 nm fluorescence, higher = more signal.
Chain of Pro-neuregulin-1, membrane-bound isoform (Homo sapiens) (Q02297 whole entry, looked up, the tested form may be a part, canonical isoform): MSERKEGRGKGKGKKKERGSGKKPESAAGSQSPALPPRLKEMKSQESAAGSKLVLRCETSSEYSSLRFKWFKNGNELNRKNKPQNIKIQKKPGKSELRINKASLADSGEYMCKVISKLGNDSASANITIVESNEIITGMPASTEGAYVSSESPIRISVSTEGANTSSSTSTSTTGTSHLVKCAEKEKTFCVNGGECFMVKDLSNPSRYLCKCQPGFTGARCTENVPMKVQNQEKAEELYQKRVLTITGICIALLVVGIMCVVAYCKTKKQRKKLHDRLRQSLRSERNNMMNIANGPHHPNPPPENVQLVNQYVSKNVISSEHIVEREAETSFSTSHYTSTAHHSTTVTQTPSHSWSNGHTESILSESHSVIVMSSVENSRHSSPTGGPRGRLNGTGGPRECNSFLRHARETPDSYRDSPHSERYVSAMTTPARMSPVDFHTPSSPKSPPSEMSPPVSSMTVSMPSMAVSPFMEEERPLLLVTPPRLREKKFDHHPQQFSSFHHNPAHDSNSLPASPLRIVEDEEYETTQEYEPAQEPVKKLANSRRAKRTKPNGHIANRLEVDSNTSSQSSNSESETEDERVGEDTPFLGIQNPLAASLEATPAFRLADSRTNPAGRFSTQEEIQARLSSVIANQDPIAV
Assay [7] has as its system Neuregulin-1 EGF-like domain. In words: binders of neuregulin-1 EGF-like domain, primary screen, biochemical, small-molecule microarray, 635 nm fluorescence (AID 1081).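 Further: binding of the protein to compounds printed on small-molecule microarray slides.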 The settings on record: small-molecule microarray binding, higher = more signal.
Assay [8] can be described thus: FRG1 promoter luciferase signal modulators, primary screen, FRG1 inhibition for FSHD, cell-based, C2C12 myotubes, firefly/Renilla luciferase, luminescence (AID 1084). Conditions: higher = more signal, called active from +8 up or from −8 down.
Assay [9] is described as follows: binders of probe aFST on microarray, primary screen, stem cell growth factor project, biochemical, small-molecule microarray, fluorescence 635/667 (AID 1086).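 Further: score merges 667 nm fluorescence with signal-to-noise of each printed compound spot.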 The settings on record: higher = more signal.
Assay [10] in a line: binders of probe aHhip on microarray, primary screen, stem cell growth factor project, biochemical, small-molecule microarray, fluorescence 635/667 (AID 1087).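 Further: score merges spot fluorescence at 667nm with spot signal to noise ratio.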 Conditions: higher = more signal.

Chain of Neurogenic locus notch homolog protein 2 (Homo sapiens) (Q04721 whole entry, looked up, canonical isoform): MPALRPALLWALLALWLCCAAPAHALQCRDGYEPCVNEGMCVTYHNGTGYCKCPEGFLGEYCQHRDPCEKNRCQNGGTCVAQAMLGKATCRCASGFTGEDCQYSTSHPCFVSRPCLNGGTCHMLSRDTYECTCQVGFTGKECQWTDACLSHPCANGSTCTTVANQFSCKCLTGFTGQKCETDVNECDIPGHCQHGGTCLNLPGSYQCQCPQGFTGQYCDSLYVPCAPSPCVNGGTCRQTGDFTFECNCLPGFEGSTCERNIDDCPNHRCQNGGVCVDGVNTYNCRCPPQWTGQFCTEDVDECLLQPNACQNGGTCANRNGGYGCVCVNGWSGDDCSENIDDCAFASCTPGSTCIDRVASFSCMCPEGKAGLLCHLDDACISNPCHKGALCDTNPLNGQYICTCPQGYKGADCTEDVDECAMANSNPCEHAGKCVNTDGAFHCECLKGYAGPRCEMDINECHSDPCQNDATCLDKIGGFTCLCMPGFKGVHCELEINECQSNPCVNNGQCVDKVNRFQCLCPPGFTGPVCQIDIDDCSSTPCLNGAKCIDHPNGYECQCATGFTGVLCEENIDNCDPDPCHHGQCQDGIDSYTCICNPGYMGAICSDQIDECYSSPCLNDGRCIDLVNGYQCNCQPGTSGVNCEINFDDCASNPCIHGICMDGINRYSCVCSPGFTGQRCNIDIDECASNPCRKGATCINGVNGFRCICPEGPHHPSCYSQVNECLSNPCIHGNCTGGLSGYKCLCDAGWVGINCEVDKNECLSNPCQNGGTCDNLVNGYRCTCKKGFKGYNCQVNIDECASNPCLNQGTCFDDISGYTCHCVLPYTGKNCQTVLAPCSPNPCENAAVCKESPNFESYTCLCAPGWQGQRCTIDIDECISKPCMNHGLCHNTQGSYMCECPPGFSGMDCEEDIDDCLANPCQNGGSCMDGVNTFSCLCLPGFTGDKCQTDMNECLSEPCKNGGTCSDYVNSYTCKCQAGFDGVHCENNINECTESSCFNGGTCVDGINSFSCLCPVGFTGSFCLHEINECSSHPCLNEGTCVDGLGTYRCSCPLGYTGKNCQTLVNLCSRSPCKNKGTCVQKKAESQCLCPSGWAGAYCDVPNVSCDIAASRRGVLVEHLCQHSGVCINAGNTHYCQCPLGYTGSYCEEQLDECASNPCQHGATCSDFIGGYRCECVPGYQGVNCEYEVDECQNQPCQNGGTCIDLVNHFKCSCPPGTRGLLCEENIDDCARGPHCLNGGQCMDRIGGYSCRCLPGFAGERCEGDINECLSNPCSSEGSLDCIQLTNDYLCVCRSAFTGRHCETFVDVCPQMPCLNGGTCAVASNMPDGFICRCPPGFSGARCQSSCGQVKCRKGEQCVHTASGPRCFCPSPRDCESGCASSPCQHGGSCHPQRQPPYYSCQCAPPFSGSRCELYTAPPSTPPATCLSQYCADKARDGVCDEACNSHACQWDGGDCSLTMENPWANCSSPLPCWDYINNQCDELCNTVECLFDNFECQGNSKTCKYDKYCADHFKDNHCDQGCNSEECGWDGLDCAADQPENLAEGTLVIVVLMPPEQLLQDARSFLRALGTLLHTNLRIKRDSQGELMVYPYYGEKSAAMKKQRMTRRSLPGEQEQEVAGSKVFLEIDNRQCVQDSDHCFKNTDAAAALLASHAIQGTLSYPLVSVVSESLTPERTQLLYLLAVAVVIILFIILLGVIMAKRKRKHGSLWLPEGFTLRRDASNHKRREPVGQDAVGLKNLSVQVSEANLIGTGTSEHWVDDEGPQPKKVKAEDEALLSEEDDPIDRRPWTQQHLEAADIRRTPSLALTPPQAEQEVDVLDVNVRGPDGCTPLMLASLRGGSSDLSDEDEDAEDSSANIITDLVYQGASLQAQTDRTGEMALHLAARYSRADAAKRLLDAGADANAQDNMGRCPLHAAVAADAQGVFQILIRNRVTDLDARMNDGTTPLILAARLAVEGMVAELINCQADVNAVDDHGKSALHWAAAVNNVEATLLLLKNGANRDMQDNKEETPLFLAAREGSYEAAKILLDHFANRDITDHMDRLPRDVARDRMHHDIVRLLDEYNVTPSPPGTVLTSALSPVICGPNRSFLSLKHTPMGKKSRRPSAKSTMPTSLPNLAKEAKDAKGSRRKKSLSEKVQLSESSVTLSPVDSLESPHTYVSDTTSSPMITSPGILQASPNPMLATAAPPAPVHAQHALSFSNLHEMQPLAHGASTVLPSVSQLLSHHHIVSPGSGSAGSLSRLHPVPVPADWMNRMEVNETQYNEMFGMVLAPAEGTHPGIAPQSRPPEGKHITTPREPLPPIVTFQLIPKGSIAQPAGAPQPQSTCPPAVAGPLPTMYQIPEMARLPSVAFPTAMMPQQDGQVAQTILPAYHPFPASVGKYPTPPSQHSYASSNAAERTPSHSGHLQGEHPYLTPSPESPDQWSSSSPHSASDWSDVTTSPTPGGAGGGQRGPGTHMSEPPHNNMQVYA

As for `NC(=O)NCC#Cc1ccc2c(c1)[C@]1(C(=O)N2)[C@H](C(=O)O)[C@H]2C(=O)O[C@H](c3ccccc3)[C@H](c3ccccc3)N2[C@@H]1c1ccc(O)cc1`, the composite z-score in assay [1] is 2.62; in [2], -0.0893; in assay [3] it was -0.0098; in [4], -0.135; in assay [5], 0.053; in [6], 0.441. The results for the composite z-score in assay [7], in assay [9] and in [10] were -0.293, 1.83 and 0.182, respectively. For the same compound, the z-score in [8] is 1.5 (inactive).
Turning to `CC(C)(C)OC(=O)CC[C@@]1(C(=O)N2CCCCC2)N=C(c2ccc(OCCCO)cc2)O[C@@H]1c1ccccc1`, the composite z-score was found to be 0.249 in assay [1]; 0.615 in [2]; 0.171 in assay [3]; 0.783 in [4]; 1.68 in assay [5]; 1.72 in assay [6]. For the same compound, the composite z-score is 1.23 in assay [7], 1.12 in [9] and -0.0618 in assay [10]. For the same compound, the z-score in assay [8] is -3.24 (inactive).
Regarding `CC1CC/C=C\[C@H]2OC34C=CCN(Cn5nnc6ccccc65)C(=O)[C@H]3N(CCCCCO)C(=O)[C@@H]4C2C(=O)O1` (stereo not given in full), the composite z-score was -0.05 in [1]; -0.67 in assay [2]; -0.148 in [3]; -0.499 in [4]; -1.38 in assay [5]; -0.917 in [6]. Further, the composite z-score in assay [7] is -0.417; in assay [9] it was -0.815; in [10], -0.251. The z-score in assay [8] is -0.373 (inactive).
As to `CS(=O)(=O)CCOC(=O)C1=CC(CCCO)=CC(c2ccc(CN3CCCC3)cc2)N(Cc2cccc(OC(F)(F)F)c2)C=C1C(=O)OCCS(C)(=O)=O` (stereo not given), the composite z-score in assay [1] came to 0.384; in [2], 0.851; in assay [3], 0.0036; in assay [4], 0.952; in assay [5], 0.978; in assay [6], 0.691. For the same compound, the composite z-score worked out at 0.909 in assay [7], 0.66 in assay [9] and 0.154 in [10]. The z-score in assay [8] was 0.173 (inactive).
On to `COCCOC(=O)N1C(=O)[C@@]2(c3cc(C#CC4=CCCCC4)ccc31)[C@H](C(N)=O)[C@H]1C(=O)O[C@H](c3ccccc3)[C@H](c3ccccc3)N1[C@@H]2c1ccc(O)cc1`, for which the composite z-score was -0.0926 in assay [1]; 0.368 in [2]; 0.0122 in [3]; 0.683 in assay [4]; 1.28 in assay [5]; 0.758 in assay [6]. Moreover, the composite z-score amounted to 1.11 in [7], 0.416 in assay [9] and 0.0623 in assay [10]. In [8], the z-score was -0.95 (inactive).
For `COC(=O)c1c2oc(c1C(=O)OC)C(=O)NC1(CCCCC1)c1cn(nn1)C[C@H](Cc1ccccc1)NC(=O)N[C@H](CO)CC2`, the composite z-score in assay [1] is -0.414; in assay [2], -0.0111; in assay [3], -0.13; in assay [4], 0.117; in assay [5], 0.531; in assay [6] it was 1.49. The composite z-score in [7] is 1.11; in [9], -0.224; in assay [10], 0.0373. Also, the z-score in assay [8] was -0.553 (inactive).
Consider `C=CC[C@]1(C(=O)N2CCOCC2)N=C(c2ccc(OCCCO)cc2)O[C@H]1c1ccccc1N=[N+]=[N-]`, for which the composite z-score in assay [1] is -0.0247; in assay [2], 0.572; in assay [3], 0.102; in assay [4], 0.642; in assay [5], 1.24; in assay [6], 1.8. The figures for the composite z-score in assay [7], in assay [9] and in assay [10] were 1.25, 1.2 and 0.0596, respectively. Moreover, the z-score in assay [8] was -0.322 (inactive).
Take `O=C1OCCC/C=C\[C@H]2OC34C=CCN(c5ccc6ccccc6c5)C(=O)[C@H]3N(CCCCCO)C(=O)[C@@H]4C12` (stereo not given in full): the composite z-score was 0.149 in [1]; -0.763 in [2]; -0.195 in assay [3]; -0.759 in [4]; -0.367 in assay [5]; -0.634 in [6]. For the same compound, the composite z-score in assay [7] is -0.773; in [9], -0.602; in assay [10], -0.169. In addition, the z-score in assay [8] is 0.815 (inactive).
In the case of `COc1ccc([Si](C)(C)[C@@H]2[C@@H](CC(=O)N3Cc4ccccc4C[C@H]3CO)O[C@]3(C(=O)N(Cc4cccc(N5CCC5=O)c4)c4ccccc43)[C@H]2C)cc1`, the composite z-score in assay [1] was -0.0762; in [2], 0.3; in assay [3] it was -0.07; in assay [4], 0.507; in [5] it was 0.596; in [6] it was 0.592. Moreover, the figures for the composite z-score in assay [7], in assay [9] and in assay [10] were 1.22, 0.113 and 0.35, respectively. For the same compound, the z-score in assay [8] was -1.07 (inactive).
As for `CCCC=C(CCC)[C@@H](NS(=O)(=O)c1ccc(Cl)cc1)c1ccc(C(=O)OC)cc1`, the composite z-score was -0.172 in assay [1]; -0.114 in assay [2]; -0.0841 in [3]; 0.484 in assay [4]; 0.41 in [5]; -0.194 in assay [6]. The composite z-score was 0.866 in assay [7], 0.0699 in [9] and -0.236 in [10]. In assay [8], the z-score was 2.58 (inactive).
With `CC(C)C(=C=CC[C@H](O)c1ccc(CO)o1)CCO`, the composite z-score in assay [1] was 0.0959; in [2], 1.5; in assay [3], -0.141; in assay [4] it was 0.153; in assay [5], -0.57; in assay [6] it was 1.57. Besides, the composite z-score in assay [7] is 1.16; in assay [9], 0.164; in assay [10] it was -0.202. Also, the z-score in [8] was 0.859 (inactive).
In the case of `Cc1ccc(/C=C/C=O)cc1`, the composite z-score is 0.16 in assay [1]; -0.513 in [2]; -0.0704 in assay [3]; 0.2 in assay [4]; -0.516 in assay [5]; -0.0188 in assay [6]. For the same compound, the composite z-score is -0.452 in [7], -0.0522 in assay [9] and 0.0156 in assay [10]. Also, in [8], the z-score is 0.944 (inactive).
On to `CC(C)CNC(=O)[C@@]1(Cc2ccccc2I)c2ccccc2C(=O)N(Cc2ccccc2C(F)(F)F)[C@H]1c1ccc(CO)cc1`, for which the composite z-score in assay [1] is 0.0085; in assay [2] it was 0.0038; in [3], -0.118; in assay [4], -0.128; in assay [5] it was -1.46; in [6] it was 0.89. The composite z-score in assay [7] is -0.13; in assay [9], -0.374; in assay [10] it was -0.236. The z-score in assay [8] is 0.49 (inactive).
For `C=CC1c2cc(O)c(OC)cc2CCN1Cc1cccc(OC(F)(F)F)c1` (stereo not given), the composite z-score in assay [1] was 0.335; in assay [2] it was -0.145; in [3], -0.103; in assay [4] it was -0.605; in assay [5], -0.137; in assay [6], 1.59. Moreover, the results for the composite z-score in assay [7], in assay [9] and in assay [10] were 1.1, -0.108 and -0.268, respectively. Further, the z-score in assay [8] was 0.385 (inactive).
With `O=C1C2C=CC(C(O)c3ccc4c(c3)OCO4)N(Nc3ccc([N+](=O)[O-])cc3)C2C(=O)N1c1ccccc1` (stereo not given), the composite z-score in [1] is -0.407; in [2] it was 0.566; in assay [3], 0.0019; in assay [4] it was 0.791; in assay [5], 1.05; in [6], 0.626. Further, the composite z-score in assay [7] was 0.65; in [9] it was 0.314; in assay [10], -0.134. Also, the z-score in assay [8] was -0.383 (inactive).
As for `OCC1C=C(/C=C/c2ccccc2)CN1Cc1ccccc1Br` (stereo not given), the composite z-score in assay [1] was -0.337; in assay [2], 0.422; in assay [3], 0.0619; in [4], 0.979; in assay [5] it was 1.42; in assay [6] it was 0.808. In addition, the composite z-score in assay [7] is 0.331; in assay [9], 0.379; in [10], -0.136. Moreover, in assay [8], the z-score is -1.8 (inactive).
Take `COC(=O)[C@@]1(Cc2ccc(OC)cc2)[C@H]2c3cc(C(=O)N4CCCC4)n(CCc4ccc(O)c(O)c4)c3C[C@H]2CN1C(=O)c1ccccc1`: the composite z-score in [1] was found to be 1.65; in assay [2], 0.269; in [3], 0.0215; in assay [4], 0.0359; in [5], 1.33; in assay [6], 2.26. The results for the composite z-score in [7], in assay [9] and in [10] were 1.11, 0.939 and -0.156, respectively. Also, the z-score in [8] was 2.61 (inactive).

The record behind these values is PubChem BioAssay.
